Laboratory results: PubChem BioAssay (Tox21)
Where “and” joins values, the source holds several entries; their conditions need not be identical. Identical values can stand only once. Records with an inconclusive call do not appear. Some compounds were tested as several samples or in several runs, with calls that do not always agree. Calls of active or inactive are those of the source. Unless noted, calls come from the whole dose curve; as a rule, active = well fitted curve in the direction sought with a large enough effect in the repeat runs; inconclusive = weak or mixed curves; inactive = no such curve, though single readings can be large; an effect the other way counts as inactive or inconclusive.

Tests used:
[1] = qHTS assay to identify small molecule agonists of the hypoxia (HIF-1) signaling pathway - cell viability counter screen (AID 1224844; calls by dose curve; note: nearly all actives have a fitted effect of over 50% in size; note: potency is the fitted concentration of half-maximal effect)
Method in brief: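 In this counter screen, HRE-bla ME-180 cell viability after 17 hrs of compound exposure at 37C was read by CellTiter-Glo luminescence, multiplexed with the beta-lactamase reporter measurement.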

[2] = qHTS assay to identify small molecule agonists of H2AX (AID 1224845; active = well fitted activation curve with a large enough effect in the signal ratio in the repeat runs, not every such curve was filed as active; the % refers to the signal ratio)
Method in brief: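 Wild-type CHO-K1 cells, plated overnight, exposed 3hr at 37C to 15 concentrations (0.76% DMSO final). Lysed, then HTRF anti-pH2AX (S139) cryptate and anti-H2AX-d2 antibodies, 24 hr room temperature; 665/620 nm emission read.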

[3] = qHTS assay to identify small molecule agonists of the hypoxia (HIF-1) signaling pathway (AID 1224846; active = well fitted activation curve with a large enough effect in the signal ratio in the repeat runs, not every such curve was filed as active; the % refers to the signal ratio)
Method in brief: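 ME-180 HRE-bla reporter cells; compounds in DMSO, 17 h at 37C; read-out beta-lactamase via CCF4-AM FRET.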

[4] = qHTS assay to identify small molecule agonists of H2AX - cell viability counter screen (AID 1224847; calls by dose curve; note: top concentration of the series differs between compounds; nearly all actives have a fitted effect of over 30% in size)
Method in brief: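 Quantitative HTS viability measurement: CHO-K1 wild-type cells in serum (10% FBS) medium, short 3 hr drug exposure at 37C with 0.76% DMSO, CellTiter-Glo luminescent detection.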

[5] = qHTS assay to identify small molecule antagonists of the estrogen related receptor (ERR) signaling pathway from Tox21 library (AID 1224848); note: nearly all actives have a fitted effect of over 50% in size
Method in brief: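 Quantitative high-throughput format: ERR reporter cells (2,000/well) pre-incubated 6 h, treated 18 h at 37 C with compounds in DMSO alongside positive and negative controls, then read by ONE-Glo luminescence.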

[6] = qHTS assay to identify small molecule agonists of the estrogen related receptor (ERR) signaling pathway from Tox21 library (AID 1224849; calls by dose curve; note: nearly all actives have a fitted effect of over 15% in size); conditions: ERR reporter cell line, ONE-Glo luciferase, 18 h; at 92.4 µM (top of the series)
Method in brief: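 Luciferase activity in ERR pathway reporter cells served as the agonist readout; exposure lasted 18 h at 37 C, with ONE-Glo detection after 30 min at room temperature.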

[7] = qHTS RealTime-Glo MT Cell Viability Assay in HepG2 cells - 24 hour (AID 1224867); note: nearly all actives have a fitted effect of over 50% in size
Method in brief: (§1)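 Tox21 10K library screened in qHTS format on HepG2 cells carrying RealTime-Glo reagents. Compounds were added after a 5 h preincubation, and the luminescent signal from continuous culture was measured repeatedly during 40 h treatment.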

[8] = qHTS RealTime-Glo MT Cell Viability Assay in HEK293 cells - 32 hour (AID 1224868); note: nearly all actives have a fitted effect of over 50% in size; note: potency is the fitted concentration of half-maximal effect
Method in brief: (§2)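 Luminescence generated by NanoLuc from substrate produced by living HEK293 cells served as the viability signal. Each value reflects the reading at its stated time point during continuous 40 h compound exposure at 37 C.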

[9] = A CellTox Green Cytotoxicity Assay to monitor cytotoxicity in HEK293 cells - 0 hour (AID 1224869); note: nearly all actives have a fitted effect of over 50% in size
Method in brief: (§3)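 Real-time, in one plate: 600 HEK293 cells/well with dead-cell DNA dye, pinned compound after 5 h, 37 C incubation over 40 h; viable cells give no appreciable fluorescence.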

[10] = qHTS RealTime-Glo MT Cell Viability Assay in HepG2 cells - 40 hour (AID 1224870); note: nearly all actives have a fitted effect of over 50% in size
Method in brief: (§4)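 HepG2 cells (600/well) mixed with RealTime-Glo MT reagent, settled 5 h at 37 C/5% CO2 before compound addition. Nonlytic NanoLuc luminescence from viable-cell prosubstrate reduction read repeatedly during 40 h treatment at 37 C.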

[11] = A CellTox Green Cytotoxicity Assay to monitor cytotoxicity in HEK293 cells - 40 hour (AID 1224871); note: nearly all actives have a fitted effect of over 45% in size
Method in brief: as §3

[12] = qHTS RealTime-Glo MT Cell Viability Assay in HEK293 cells - 16 hour (AID 1224872)
Method in brief: as §2

[13] = qHTS RealTime-Glo MT Cell Viability Assay in HepG2 cells - 8 hour (AID 1224873); note: nearly all actives have a fitted effect of over 55% in size
Method in brief: as §4

[14] = qHTS RealTime-Glo MT Cell Viability Assay in HEK293 cells - 40 hour (AID 1224874); conditions: RealTime-Glo luminescence; max response: stronger effect = lower value; note: nearly all actives have a fitted effect of over 50% in size; note: potency is the fitted concentration of half-maximal effect
Method in brief: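 Kinetic, non-lysing viability readout. Seed HEK293 (600/well) with reagent, incubate 5 h at 37 C/5% CO2, pin 23 nL compound in DMSO, incubate at 37 C, read luminescence at 0, 8, 16, 24, 32, 40 h.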

[15] = A CellTox Green Cytotoxicity Assay to monitor cytotoxicity in HEK293 cells - 24 hour (AID 1224875); note: nearly all actives have a fitted effect of over 45% in size
Method in brief: as §3

[16] = A CellTox Green Cytotoxicity Assay to monitor cytotoxicity in HepG2 cells - 16 hour (AID 1224876); note: nearly all actives have a fitted effect of over 45% in size
Method in brief: (§5)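 Cytotoxicity was tracked as dead-cell DNA fluorescence in HepG2 cells treated with test compounds at 37 C; each time-point value comes from one kinetic series spanning 0, 8, 16, 24, 32 and 40 h.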

[17] = qHTS RealTime-Glo MT Cell Viability Assay in HepG2 cells - 32 hour (AID 1224877); note: nearly all actives have a fitted effect of over 55% in size
Method in brief: as §1

[18] = biological target: Thyrotropin receptor (Homo sapiens) (UniProt P16473); assay: qHTS assay to identify small molecule agonists of the thyroid stimulating hormone receptor (TSHR) signaling pathway (AID 1224843; calls by dose curve; note: nearly all actives have a fitted effect of over 45% in size)
Sequence of Thyrotropin receptor (Homo sapiens) (P16473 whole entry, looked up): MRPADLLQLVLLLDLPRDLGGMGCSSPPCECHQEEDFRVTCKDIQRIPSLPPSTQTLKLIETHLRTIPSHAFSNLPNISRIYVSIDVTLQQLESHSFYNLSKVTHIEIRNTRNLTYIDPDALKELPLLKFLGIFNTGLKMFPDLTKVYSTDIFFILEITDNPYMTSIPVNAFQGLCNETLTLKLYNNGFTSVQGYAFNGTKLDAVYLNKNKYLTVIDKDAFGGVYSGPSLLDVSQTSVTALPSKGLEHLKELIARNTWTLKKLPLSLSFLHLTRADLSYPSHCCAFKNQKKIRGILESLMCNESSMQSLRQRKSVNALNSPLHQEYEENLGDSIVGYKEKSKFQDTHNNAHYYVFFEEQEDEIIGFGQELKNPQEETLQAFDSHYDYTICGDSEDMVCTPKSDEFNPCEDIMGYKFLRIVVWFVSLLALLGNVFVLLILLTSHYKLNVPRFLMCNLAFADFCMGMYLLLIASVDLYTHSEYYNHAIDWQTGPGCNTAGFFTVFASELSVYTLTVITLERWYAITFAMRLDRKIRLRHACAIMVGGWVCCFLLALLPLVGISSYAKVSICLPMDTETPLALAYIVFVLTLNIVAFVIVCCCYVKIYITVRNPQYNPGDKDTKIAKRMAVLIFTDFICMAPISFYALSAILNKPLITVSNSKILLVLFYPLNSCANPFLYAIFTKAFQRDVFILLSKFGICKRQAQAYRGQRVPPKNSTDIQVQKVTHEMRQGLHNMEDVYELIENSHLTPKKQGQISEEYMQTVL
Method in brief: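 Agonist-mode screen: TSHR HEK293 cells received test chemicals for half an hour at room temperature, then HTRF cAMP detection reagents for one hour prior to fluorescence measurement. Each chemical ran as a 15-concentration series, triplicated.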

[19] = A CellTox Green Cytotoxicity Assay to monitor cytotoxicity in HepG2 cells - 24 hour (AID 1224878); note: nearly all actives have a fitted effect of over 45% in size
Method in brief: as §5

[20] = A CellTox Green Cytotoxicity Assay to monitor cytotoxicity in HepG2 cells - 40 hour (AID 1224879); note: nearly all actives have a fitted effect of over 40% in size
Method in brief: as §5
% is set by controls: 0 for no effect and ±100 for the full control effect.

O=CCCCC=O
active: Potency [1] 21.1 µM and 19.5 µM | Potency [14] 42.1 µM
inactive: outcome [2] | Potency [3] | Potency [4] | Potency [5] | activity change, positive = activation [6] -0.881% and -3.51% | Potency [7] | Potency [9] | Potency [10] | Potency [11] | Potency [12] | Potency [13] | max response [14] 3.08% | Potency [15] | Potency [16] | Potency [17]
42.1 µM (active) and inactive: Potency [8]

c1ccncc1
inactive: Potency [18] | Potency [1] | Potency [3] | Potency [4] | Potency [7] | Potency [8] | Potency [9] | Potency [10] | Potency [11] | Potency [13] | max response [14] 5.95% and 4.64% | Potency [15] | Potency [16] | Potency [19] | Potency [20]

O=P(O)(O)O
inactive: Potency [1] | outcome [2] | Potency [3] | Potency [4] | Potency [7] | Potency [8] | Potency [9] | Potency [10] | Potency [11] | Potency [12] | Potency [13] | Potency [15] | Potency [16] | Potency [17] | Potency [19] | Potency [20]
